# Screening data: PubChem, National Center for Advancing Translational Sciences (NCATS)
# This is a sample that favours compounds with a hit; in the whole collection about 10% have one here.
# CtBP-E1A inh: CtBP/E1A binding inhibition; AlphaScreen GST-E1A/His-CtBP binding, 1536-well; stronger effect = lower value; activity change, % (test concentration not listed); actives 0.49% (n = 340,000); in the data active means activity change below about -65%; inconclusive means mostly about -30% to -63%; further: on the % scale 0 is the no-effect control and ±100 the full control effect
#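 AlphaScreen with 125 nM GST-E1A and 125 nM His-CtBP (5X stocks) in Tris pH 8.0, 300 mM NaCl, BSA, Tween 20, TCEP. Compounds preincubated 2 h at 37 deg C, then glutathione donor/nickel acceptor beads added for 1 h at 37 deg C in dark.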
# JMJD2A Tudor: inhibitors of human JMJD2A Tudor domain; O75164; AlphaScreen JMJD2A-Tudor / H3K4me3 peptide binding; Potency, µM (highest dose often 114 µM), inactives show at the top dose activity change, negative = inhibition, most hits filed as inhibitors; actives 4.4% (n = 390,000); AID 504339; further: potency means the concentration at half of the fitted maximal effect; on the % scale 0 is the no-effect control and ±100 the full control effect; nearly all actives have a fitted effect of over 50% in size
# Six1-Eya2 inh: Six1/Eya2 interaction inhibition; AlphaScreen GST-Six1/His-Eya2 binding, biochemical; stronger effect = lower value; activity change, % (test concentration not listed); actives 0.56% (n = 360,000); in the data active means activity change below about -65%; inconclusive means mostly about -30% to -63%; further: on the % scale 0 is the no-effect control and ±100 the full control effect
#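 AlphaScreen luminescence read after one hour at 37 °C in darkness. Pin-transferred compounds met GST-Six1 and His-Eya2 protein (5X stock 250 nM/500 nM) plus glutathione donor and Ni-chelate acceptor beads (5X, 50 ug/mL).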
# G9a block: G9a (human) methyltransferase inhibition; Potency, µM (top dose mostly 102 µM), for inactives: at the highest dose activity, negative = inhibition, most hits filed as inhibitors; AID 504332; actives 8.8% (n = 350,000); G9a H3K9 monomethylation, AlphaScreen, 2 h; Q96KQ7; further: potency means the concentration at half of the fitted maximal effect; on the % scale 0 is the no-effect control and ±100 the full control effect; nearly all actives have a fitted effect of over 75% in size
# Target sequence (Q96KQ7 913-1193 limits assumed): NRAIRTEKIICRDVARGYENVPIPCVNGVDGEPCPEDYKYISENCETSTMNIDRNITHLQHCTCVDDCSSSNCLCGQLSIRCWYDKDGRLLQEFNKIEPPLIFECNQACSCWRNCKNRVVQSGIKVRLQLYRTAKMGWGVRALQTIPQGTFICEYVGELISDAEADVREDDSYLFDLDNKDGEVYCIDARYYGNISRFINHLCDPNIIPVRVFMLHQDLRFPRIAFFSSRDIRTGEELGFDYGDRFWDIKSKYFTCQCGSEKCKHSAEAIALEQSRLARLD
#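 G9a (20 nM) was preincubated 15 min with compound, then reacted 2 h at room temperature with 500 nM biotin-H3K9 peptide and 20 µM SAM. Monomethyl-H3K9 detected by AlphaScreen using anti-H3K9me1 antibody.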
# BAZ2B block: blocks human BAZ2B; Q9UIF8; AlphaScreen BAZ2B-H3K14Ac peptide displacement; Potency, µM (doses to about 114 µM), without a hit: top-dose activity change, negative = inhibition, usual class: inhibitors; actives 4.4% (n = 360,000); AID 504333; further: potency means the concentration at half of the fitted maximal effect; on the % scale 0 is the no-effect control and ±100 the full control effect; nearly all actives have a fitted effect of over 60% in size
#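 Inhibition is scored as reduced AlphaScreen emission. The BAZ2B/b-H3(5-23)K14Ac complex (50 nM each) in PBS pH 7.4, 0.01% Tween-20 meets compound (up to 110 uM) for 30 min at RT before bead addition.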
# HP1b chromo inh: HP1-beta chromodomain-methylated histone interaction inhibition | actives 0.56% (n = 390,000) | AlphaScreen HP1-beta / biotin-H3K9me3 peptide binding | AID 540317 | P83916 | Potency, µM (highest dose often 114 µM), for inactives: at the highest dose activity change, negative = inhibition, actives largely listed as inhibitors; further: potency means the concentration at half of the fitted maximal effect; nearly all actives have a fitted effect of over 70% in size
# Target sequence (P83916 whole entry, looked up): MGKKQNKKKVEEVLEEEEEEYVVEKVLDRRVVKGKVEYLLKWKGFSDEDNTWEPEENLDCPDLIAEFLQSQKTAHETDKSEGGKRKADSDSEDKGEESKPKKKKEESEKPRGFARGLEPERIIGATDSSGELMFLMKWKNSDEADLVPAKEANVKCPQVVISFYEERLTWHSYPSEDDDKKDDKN
#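 AlphaScreen: HP1-beta (50 nM) preformed 30 min with biotin-H3(1-18)K9me3 peptide (50 nM) in PBS pH 7.4, 0.01% Tween-20. Compound added for 30 min at RT, then streptavidin donor/nickel chelate acceptor beads (10 ug/mL) for 30 min.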
# * hit, by the source's call; ? = inconclusive; / = no result shown; [ ] = remark or other dose. Unless noted, the call rests on the fitted dose curve; in most records, active means well fitted inhibition curve with a large enough effect; inconclusive means small, poorly fitted or top-dose-only effect; inactive means no such curve, though single readings can be large or run the other way.
SMILES,CtBP-E1A inh,JMJD2A Tudor,Six1-Eya2 inh,G9a block,BAZ2B block,HP1b chromo inh
c1ccc(Nc2nc3ccccc3o2)cc1,6,-13%,2,-7%[12.7 µM],7%,21%
Cc1ccc(S(=O)(=O)N2CCCCC2)cc1C(=O)NCC1CCCO1 (centres undefined),0,2%,12,19%,-2%,18%
CC(=O)c1cccc(NC(=O)CCS(=O)(=O)c2ccc3c(c2)n(C)c(=O)c(=O)n3C)c1,/,-11%,/,-4%[59 µM],-3%,36%
Cc1cc(C)n2[nH]c(=O)c(N=Nc3ccccc3)c2n1,0,?,6,7.9µM*,?,-2%
Cc1cccc(C)c1NC(=O)Cn1c(=O)n(CCC(=O)NCc2ccccc2Cl)c(=O)c2sccc21,/,2%,/,-2%[59 µM],-36%,38%
CCOC(=O)C1CCCN(C(=O)c2ccc3[nH]c4c(c3c2)CC(C)CC4)C1 (centres undefined),-15,?,-7,?,50µM*,?
COc1cccc(NC(=O)Nc2cccs2)c1,-5,-18%,-19,10µM*,8%,10%
O=C(O)c1ccc(/C=N/NC(=S)NCCN2CCOCC2)cc1,13,32µM*,-10,-42%,-5%,27%
CCOc1cc(/C=C2\C(=O)NN(c3ccccc3)C2=O)cc([N+](=O)[O-])c1O,-7,50µM*,-8,32µM*,?,40µM*
O=S(=O)(c1ccc2c(c1)OCCO2)C1CCN(S(=O)(=O)c2c(F)cccc2F)CC1,/,-14%,/,/,/,/
CCn1c2ccccc2c2cc(Nc3cc(C)nc4ncnn34)ccc21,-6,?,-1,45µM*,-30%,-5%
O=C(O)/C=C/c1nc(-c2ccccc2)n2ccccc12,-1,-28%,-9,11µM*,45µM*,6%
Cc1onc(-c2c(F)cccc2Cl)c1C(=O)NCc1ccccc1,-5,-9%,3,20%,-7%,19%
CCOC(=O)c1coc(CNC(=O)c2c(C)oc3c2CCCC3)c1,-5,-27%,2,56µM*,?,-1%
Cc1n[nH]c(C)c1Cc1c(F)cccc1Cl,2,-26%,1,8%,-21%,24%
Cc1sc2nc(-c3ccccn3)[nH]c(=O)c2c1-c1ccccc1,-83*,-14%,?,10µM*,-3%,18%
O=C(NCCCc1nc2ccccc2n1Cc1ccc(Cl)cc1)c1ccco1,/,-17%,/,-23%[59 µM],?,45%
COc1ccc(N2CCN(C(=O)c3ccc(NS(=O)(=O)c4ccccc4)cc3)CC2)cc1,-11,-31%,-15,20µM*,57%,?
CCN(CC)c1ccc(NC(=O)COC(=O)CCc2cc(OC)c(OC)c(OC)c2)cc1,-12,/,?,/,/,/
O=C(Cn1c2[n+](c3ccc(C(F)(F)F)cc31)CCCCC2)Nc1ccc(Br)cc1,7,-4%,3,35µM*,?,38%
COc1ccccc1N1CCN(/N=C/c2ccc(Cl)c([N+](=O)[O-])c2)CC1,/,?,?,/,18µM*,?
COc1ccc(CN2CCN(Cc3ccco3)CC2)cc1OC,/,20µM*,-1,8.9µM*,28µM*,?
CCN1CCOC(=O)C1CC(=O)Nc1cc(Cl)ccc1OC (centres undefined),/,-24%,/,7.9µM*,-11%,2%
CCOc1ccc2nc(NC(=O)c3cnc(C)cn3)sc2c1,-10,-18%,-6,45µM*,-1%,35%
O=C(NCCc1cccs1)c1ccc(Cn2c(SCc3ccccc3)nc3cccnc32)cc1,/,-14%,/,-22%[59 µM],-28%,19%
SMILES,CtBP-E1A inh,JMJD2A Tudor,Six1-Eya2 inh,G9a block,BAZ2B block,HP1b chromo inh
O=C(NC(=S)Nc1cc(S(=O)(=O)N2CCOCC2)ccc1O)c1ccco1,0,-23%,-6,10µM*,-31%,?
COc1ccc(-n2c(-c3ccco3)n[nH]c2=S)cc1,-3,4.5µM*,5,4µM*,-3%,?
COc1ccc(NC(=O)CCc2nnc3ccc(N4CCC(C)CC4)nn23)cc1,/,1%,3,11%,-18%,22%[57 µM]
COc1ccc(-c2csc(Nc3ccc(C)cn3)n2)cc1,-6,-29%,-4,20µM*,?,-13%
CS(=O)(=O)c1cccc(-c2nnc(NC(=O)c3ccc4ncsc4c3)o2)c1,-16,?,-4,?,4%,27%
C=CCn1c(SCC(=O)NC2CCS(=O)(=O)C2)nnc1-c1cc2c(s1)CCC(CC)C2 (centres undefined),-7,-17%,-4,-44%,-1%,8%
CCCCOc1ccc(C(=O)N(C)CC(=O)Nc2ccc(C)cc2)cc1,1,-19%,-6,26%,3%,23%
COc1ccc([N+](=O)[O-])cc1-n1cccc1,-20,?,-15,5%[59 µM],50µM*,?
Nc1cc2c(cc1C(=O)c1ccc(Cl)cc1)OCCO2,?,50µM*,?,45µM*,35µM*,-56%
C=CCn1c(=S)[nH]c2sc3c(c2c1=O)CCC3,9,-32%,-2,3.2µM*,-5%,12%
O=C(c1cnc(N2CCCCC2)c2ccccc12)N1CCN(c2ccc(F)cc2)CC1,/,?,/,-7%[59 µM],-23%,18%[57 µM]
O=C(Nc1ccc(-n2nncc2-c2ccccc2)cc1)c1ccccc1,/,-2%[57.1 µM],/,/,/,14%[57 µM]
Cc1ccc(OCC(O)CN2CC3(C)CC2CC(C)(C)C3)cc1 (centres undefined),3,1.1µM*,-3,20µM*,?,?
Nc1c(C(=O)Nc2ccccc2)sc2nc(-c3cccnc3)ccc12,/,/,/,?,-26%,/
CCCNC(=O)C1(C)CCN(C(=O)c2ccc(OC)cc2OC)C1 (centres undefined),4,/,0,/,/,/
COc1ccc(S(=O)(=O)NCC(c2ccco2)N2CCN(c3ccc(F)cc3)CC2)cc1 (centres undefined),/,?,/,?,?,18%
Cc1cccc(/C=N/NC(=O)c2ccc3c(c2)OCCO3)c1O,/,/,/,37%,20µM*,/
Cc1ccc2c(C)c(C(=O)N(Cc3ccncc3)CC3CCCO3)oc2c1C (centres undefined),-3,-28%,-1,/,-10%,14%
